According to ChEMBL document CHEMBL3988442, “University of Dundee, Small-Polar-MMV Screening Library” (2021):
In all, about 69,000 compounds went through this assay and about 950 (1.4%) showed an effect of 50% or more. This excerpt belongs to a sample that is enriched for strong results.

tested on: Mycobacterium tuberculosis; experiment: Cornell M. t heat shock assay; format: functional, organism-based; parameters: dose or concentration left out as unconfirmed; also: in the data most compounds retested in dose-response had high values

Structure (SMILES)	Percent Effect [%]
CCCN1CCC2(CC1)CN(C(=O)c1cccnc1)c1ccc(F)cc12.O=C(O)C(F)(F)F.O=C(O)C(F)(F)F	1.02
CCCc1nc(CN2CCCC(Cn3cncn3)C2)no1 (stereo unspecified)	-9.9
Cc1ccccc1NC(=O)c1cncc(C2CCNCC2)n1.Cl	27.66
CC(C)CN(Cc1nc2c(cnn2C)c(=O)[nH]1)C(C)C	9.965
O=C(O)C(F)(F)F.c1cnc(N2CCCC3(CCN(CC4CCOC4)CC3)C2)nc1 (stereo unspecified)	-17.62
COCc1nc(N2CC[C@H](N(C)C)C2)c2cnn(C)c2n1	-4.11
CC1CN(CC2CCCC2)CCN1c1ccc2nncn2n1 (stereo unspecified)	85.93
COc1ccc(CN(C)c2ccc(-c3nccn3C)nn2)cc1OC	6.196
CCc1ccc(CN2CC[C@H]3[C@H]2CC(=O)N3Cc2cccc(C)n2)o1.O=C(O)C(F)(F)F.O=C(O)C(F)(F)F	-1.259
CC(C)Cc1ccc(C(=O)Cn2cnnc2[S+](C)[O-])cc1 (stereo unspecified)	59.76
Cc1nc2c(c(NCc3ccc(-c4ccccn4)s3)n1)CCNCC2	-21.22
CC(C)c1cc(=O)[nH]c(C(C)(C)N)n1.Cl	-1.854
CC(C)NC(=O)CCC(=O)N1CCC(c2noc3cc(F)ccc23)CC1	74.12
Cc1ccc(C(=O)N2CC(=O)N(Cc3cccs3)CC(O)C2)cc1 (stereo unspecified)	58.25
Cc1ncc2c(n1)C1(CCN(C(=O)C3CC3)CC1)OCC2.Cl	6.327
CCOCCCn1c(NC(=O)c2cc(C)on2)nc2ccccc21	59.74
CNC(=O)[C@H]1C[C@@H]2CN(Cc3cccnc3OC)C[C@@H]2N1C(C)=O.O=C(O)C(F)(F)F.O=C(O)C(F)(F)F	-6.106
CCN1Cc2cc(F)ccc2N(C(=O)C2CCC2)CCC1=O	57.03
CCC(C)(N)c1nc(C(C)C)cc(=O)[nH]1.Cl (stereo unspecified)	7.893
O=C(c1ccccc1)N1CC[C@H]2C[C@H](c3nnc(C4CC4)o3)O[C@@H]2C1	57.91
COCC(=O)N1CCC(C)(c2cc(O)[nH]n2)CC1	53.15

Structure (SMILES)	Percent Effect [%]
CN1[C@H]2CC[C@@H]1CN(C(=O)c1ccc(-c3ccccc3)[nH]1)CC2	5.823
CC(C)NC(=O)c1cc2c(s1)CCN2C(=O)CN(C)C	-7.193
COC(=O)Cn1c(=O)nc2n1C(=O)N(c1ccc(C)cc1)C2	3.714
CC(=O)N1CCC[C@@H](NCc2ccc(F)cc2)[C@@H]1c1ccc(C)s1	15.69
O=C(c1nc(Cc2c[nH]c3ccccc23)no1)N1CCCCC1	12.78
Fc1ccc(COCC2CCN(Cc3ccccn3)CC2)cc1.O=C(O)C(=O)O	-21.79
CCN1C(=O)CCC12CCCN(Cc1nccs1)CC2.O=C(O)C(F)(F)F (stereo unspecified)	-119
c1cc(-c2nc(CN3CCn4c(nnc4C4CC4)C3)cs2)cs1	159.7
Cl.c1cc(CNCc2cccc3c2OCCCO3)cc(Cn2cncn2)c1	-3.738
CCC(=O)N1CCC2(CC1)COCCN2Cc1ccc(F)cc1.O=C(O)C(F)(F)F	-30.34
CCc1c(C)sc2ncnc(N3C[C@H](O)[C@@H](N4CCCC4)C3)c12	59.45
Fc1cccc(CN2CCC(c3n[nH]c4ncccc34)CC2)c1F	-15.12
O=C(Nc1c(N2CCCC2)cccc1N1CCCC1)c1cnccn1	26.63
CCN1CCn2c(C)cnc2C12CCN(C(=O)c1ccco1)CC2.O=C(O)C(F)(F)F.O=C(O)C(F)(F)F	-2.925
Cl.N[C@@H](Cc1ccccc1)c1nnc(S(=O)(=O)Cc2ccc(Cl)cc2)o1	-31.2
CCc1nnc(CN(C)c2nc(C3CCCC3)nc3c2cnn3C)o1	-3.006
COc1ccc(C2CCCN2S(=O)(=O)N(C)C)cc1 (stereo unspecified)	-0.3722
Cc1ccc(C2CCCCCN2Cc2cn(C)nc2C)s1 (stereo unspecified)	11.6
Cc1nc(NC(=O)C2(C)CN(C)CCO2)sc1C.Cl (stereo unspecified)	-1.317
O=C(CCNC1(c2nccs2)CCCC1)N1CCOCC1	-14.8
COCCNc1nc(C)nc2c1CCN(C[C@H]1CC[C@@H](N)CC1)CC2	-33.02

Structure (SMILES)	Percent Effect [%]
Cc1cc(NCc2cc(C)oc2C(F)(F)F)n2nc(C)cc2n1	56.47
COc1cccc(Nc2nc(C3CCNCC3)c3sc(C)c(C)n23)c1.Cl	44.92
O=C(O)C(F)(F)F.O=C(O)C(F)(F)F.c1ccc(OCC2C[C@@H]3[C@@H](C2)OCCN3Cc2ccoc2)nc1 (stereo partly specified)	14.26
Cc1ccc(Oc2cc(F)ccc2O[C@@H]2CCC[C@@H](N)[C@H]2O)cc1	103.2
CN1CCN(C(=O)CCc2cccnc2)c2ccc(F)cc21	15.62
CC(C)Cc1nc(CN2CCc3onc(-c4cccc(F)c4)c3C2)no1	52.2
O=C(O)C(F)(F)F.O=C([C@@H]1CCO[C@@H]2CCN(Cc3ccc(F)cc3)C[C@H]21)N1CCCCO1	-25.18
Cc1ccc(CN2CCC3(CCN(c4cnn(C)c4)C3=O)C2)s1.O=C(O)C(F)(F)F (stereo unspecified)	-24.12
CC(=O)NCc1noc2c1CN(Cc1cccs1)CC2	18.13
COC(=O)N1C[C@H]2CC[C@@H]1CN(Cc1cscn1)C2	1.905
CC(=O)N1N=C(Cc2ccccc2)OC1C(=O)NCC(=O)OC(C)(C)C (stereo unspecified)	11.49
CC[C@H]1CN2CC[C@H]1C[C@@H]2CNCc1ccc(N(C)C)cc1	1.41
Cc1nc(NC(=O)CCc2c(C)nc3cc(O)nn3c2C)sc1C	27.32
CCOCc1cnc2n1CCN(C(=O)c1cn(C)c3ccccc13)C2C (stereo unspecified)	8.997
CNC(=O)c1cccc(CNC(C)c2cc(C)ccc2OC(F)F)c1 (stereo unspecified)	-18.66
COc1cccc(OCCNCc2ccccc2)c1.O=C(O)C(=O)O	-6.728
CC(C(=O)N1CCCC1)n1nc(-c2cccs2)cc(N)c1=O (stereo unspecified)	-4.273
c1ccc(-c2cc(CN3C[C@@H]4CC[C@H](C3)N(CC3CC3)C4)on2)cc1	99.84
Cc1ccccc1OCC1CCCN(c2cc(N)nc(N)n2)C1 (stereo unspecified)	94.51
